Experimental data taken from PMC12136788.
Residue numbers refer to the chain shown, from its start. The full ranking holds about 24,000 sequences; the median of “enrichment r” is about 0.99, and the highest 2% start at about 3.7. The full list was thinned out, with the highest values kept by preference.

T1: UNK ZnF1-3 (human, UniProt Q9C0B0 31-174)
T1 sequence: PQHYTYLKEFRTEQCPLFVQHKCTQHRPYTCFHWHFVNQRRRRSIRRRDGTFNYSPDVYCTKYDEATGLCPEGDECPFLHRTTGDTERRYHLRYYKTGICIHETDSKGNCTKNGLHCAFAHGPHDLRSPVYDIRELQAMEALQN

B1: 44559432_44560298_1111_3pUTR_ENSMUSG00000032096_ENSMUST00000034607|mouse|control|control (ssRNA)
RNA: GGGAGUUCUACAGUCCGACGAUCACAUUUGGAUGCGUCUGUAGCUGCACCCCUUUCUUAUCUUCAUUUUCUACAUGAAGACGAAUCCGGCCAAAUUUGUCAUCUGAGAUCCUAAGCAUGAUCAUGCCAUGCAACUCCAUAUUCCAACAGAGGAUUGAGCAUCA
B2: chr15:55677894:55677895:-_ENSG00000260916_ENST00000569205|hu_mus|motif|central (ssRNA)
RNA: GGGAGUUCUACAGUCCGACGAUCGGAACAUUCUAGAGUCAGUCCACAGUUGUCACUGGCUGUGGCAGAAUUCACGAUCUCGGUAUCAGAACCCUCAUGAUUGAUGACAGUCCAGCCACAAGAUGAGUCGCUGUCGCUGGAACUCAACAGAGGAUUGAGCAUCA
B3: chr5:133537698:133537699:-_ENSG00000113575_ENST00000481195|hu_mus|FALSE|FALSE (ssRNA)
RNA: GGGAGUUCUACAGUCCGACGAUCGCUCUCGUGAUUCCCUCGGAGUAUGGUGAUGCGCUCUCGGUAACGAACCUUAAGAGCUACAAGCAGUGUAACUGUUUCAACAGAGUAAUAUCCUCUGUCCACAUAGUCUCCCAUAAACAGCAACAGAGGAUUGAGCAUCA
B4: chr7:129114946:129114947:-_ENSMUSG00000034951_ENSMUST00000057576|mus_hu|motif|central (ssRNA)
RNA: GGGAGUUCUACAGUCCGACGAUCAUCAACAAGCAUCAUUAAGCUGUUCUGCAUACCUGUUAGCUUGGCAGAAAUCACAGCGGUGUCCUGAGUCUUAAAUGUCUCCUCAAUAUCGGCGCUCAACGUGCUCCACUUAUCUGCUUCCAACAGAGGAUUGAGCAUCA
B5: chr2:179515052:179515053:+_ENSMUSG00000000305_ENSMUST00000000314|mus_hu|mus_mus_mus_hu_False|28_108 (ssRNA)
RNA: GGGAGUUCUACAGUCCGACGAUCGCUUUCCCGCGCAGUCACCGUGAACGCCACCUGCUCGGAGGGGACCUGCAGCUCCCGGGUGGCGAAGACUGUCCCAUCUGCCCCGACUUUGAAGUCCAUGCUGUUGGUCUCAUAUUGUGUCAACAGAGGAUUGAGCAUCA
B6: chr22:38881817:38881818:-_ENSG00000100201_ENST00000396821|hu_mus|FALSE|FALSE (ssRNA)
RNA: GGGAGUUCUACAGUCCGACGAUCUAAUUAUAGACUGGAUCUUUUGGGUGGGCAGAAGAAACCUGGCAGUGAAAUUUUAACUAUCUGCAUUAAAAAAAGAUAAACCGUAAUGGUUGAGAAAAGAAAAAAUAAAAAUGAAAAGGUCAACAGAGGAUUGAGCAUCA
B7: 110384571_110384691_763_CDS_ENSG00000138802_ENST00000265175|human|control|control (ssRNA)
RNA: GGGAGUUCUACAGUCCGACGAUCUCCUGAAAGACUUUGCUGCUGGUGGUGCUGUUGUGAUGGUAGAGGUGGAAGUGGCGAUGGAUGGCUGAUAGCUGUAUUUUGACCAGAGAAUGAAUUAUCUUUAACUGGCCUAACAGUCGGCAACAGAGGAUUGAGCAUCA
B8: chr22:38881817:38881818:-_ENSG00000100201_ENST00000396821|hu_mus|motif|central (ssRNA)
RNA: B6 RNA with U81G, A82G
B9: chr1:109605286:109605287:-_ENSG00000197780_ENST00000461096|hu_mus|hu_hu_hu_mus_True|58_108 (ssRNA)
RNA: GGGAGUUCUACAGUCCGACGAUCAAGAACAAUAACAACAUUCAGUAACCUCUUUAAAUGCAAUUAUCCUUAUUAUAAACUAAGGGCAAUAAUAAUUUAAUACCGUAAGUGAACUACACACAAAGCCUGAACCGCGAAAAUGGUCAACAGAGGAUUGAGCAUCA
B10: 65775431_65775551_264_CDS_ENSG00000116675_ENST00000371069|human|control|control (ssRNA)
RNA: GGGAGUUCUACAGUCCGACGAUCCACUCUCUGCUUGCCGCCAACCCCGCCGCUUCCCGCACUUAAGUCCCCGUUACUGUCCACCAGCUGCAAAGAUUCAUAACCAUCGUUGCUGGUCUUUUUCCGGUAGCUCCCGAGGAGGCUCAACAGAGGAUUGAGCAUCA
B11: chr4:42581876:42581877:-_ENSG00000124406_ENST00000264449|hu_hu|FALSE|FALSE (ssRNA)
RNA: GGGAGUUCUACAGUCCGACGAUCGCCACCAUAGUUUAGAUUGAGAUACCAGUCUUUUCCAGAAUGCCUUCGAUUCCAAAUGGCUGAGCCCACAGAACAGACAAGAGACAUGGCAAUUAAGAUACAAAAUAAAAUCAAAAUUUGCAACAGAGGAUUGAGCAUCA
B12: chr21:34924512:34924513:+_ENSG00000159140_ENST00000381679|hu_mus|motif|central (ssRNA)
RNA: GGGAGUUCUACAGUCCGACGAUCAGAUGACAUCAUGGAACGUUCUGCAGCAUAGGACAUCAUCAUAGAACGUCUAGAUGCGGACAUCAAGGGUCUAGGUGCUAACCUGUAUGGCCUAGGUGCUAUCCUAUAGGACCUGGGUGCCAACAGAGGAUUGAGCAUCA
B13: 122452171_122453414_3711_CDS_ENSMUSG00000034602_ENSMUST00000073792|mouse|control|control (ssRNA)
RNA: GGGAGUUCUACAGUCCGACGAUCUCGGUCCAGUAGAUGAAAGAGUACCUUCCAAAUAACGGUGUGCCAGGUGGAGUGCUGCAGCAGGGUCCCGUGCGCUCCGAUCGUGGAGAACAGGGUCUGCCCUGCGCUCUUCCUCACGGCCAACAGAGGAUUGAGCAUCA
B14: chr17:56552419:56552420:-_ENSMUSG00000013236_ENSMUST00000086828|mus_mus|mus_mus_mus_hu_False|48_98 (ssRNA)
RNA: GGGAGUUCUACAGUCCGACGAUCAAAAAAUACACUAUAAAAAAAAAAUGAAAUGUCACGGGAUACAGUUACACUGAGAGUUUUAAAAAAAAAUAAGAUUCUGGUCCCAGCCCAGUGUCCCCAGGCUGCAGAGCGGGGAGGAGCCAACAGAGGAUUGAGCAUCA
B15: chr17:56552419:56552420:-_ENSMUSG00000013236_ENSMUST00000086828|mus_mus|mus_mus_mus_hu_False|48_58 (ssRNA)
RNA: B14 RNA with A38U, A39U, G77C, G79C, U81A
B16: chr17:56552419:56552420:-_ENSMUSG00000013236_ENSMUST00000086828|mus_mus|mus_mus_mus_hu_False|1_48 (ssRNA)
RNA: B14 RNA with A38U, A39U, A138C, G139A, C143G

Biological target: T1, UNK ZnF1-3
Experiment: nsRBNS (natural sequence RNA bind-n-seq); RBNS binding buffer (assumed for nsRBNS): 25 mM Tris pH 7.5, 150 mM KCl, 3 mM MgCl2, 0.01% Triton X-100, 500 ug/ml BSA, 20 U/ml SUPERase-In, 4 C; UNK is unkempt and MSI1 is Musashi-1; names of the RNAs are library labels; protein concentration not given here; high values mean tight binding

| Binder | binding signal [enrichment R] |
| --- | --- |
| B1 | 0.578 |
| B2 | 0.495 |
| B3 | 0.691 |
| B4 | 0.781 |
| B5 | 0.727 |
| B6 | 6.63 |
| B7 | 1.16 |
| B8 | 8.6 |
| B9 | 1.22 |
| B10 | 0.845 |
| B11 | 3.52 |
| B12 | 0.683 |
| B13 | 0.594 |
| B14 | 11.1 |
| B15 | 8.56 |
| B16 | 3.79 |
